# Screening results as filed in PubChem BioAssay.
# This is a sample that favours compounds with a hit; in the whole collection about 19% have one here.
# DT40 TDP1 no CPT: qHTS for Inhibitors of human tyrosyl-DNA phosphodiesterase 1 (TDP1): qHTS in cells in absence of CPT; DT40 Tdp1-/- hTDP1 cells, no CPT, ATP luminescence, 48 h; AID 686978, 2013; 420,000 compounds, 15% hits; Potency, µM (top dose mostly 46.2 µM), for inactives: at the top dose activity change, negative = growth inhibition, most hits filed as inhibitors; further: nearly all actives have a fitted effect of over 55% in size
#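 Chicken DT40 Tdp1-/- cells stably complemented with human TDP1 were seeded at 400 cells/well with DMSO in place of 20 nM camptothecin. After compound pinning, cells grew at least 48 hr at 37 °C; viability read by CellTiter-Glo luminescence.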
# KB-V1 MDR tox: KB-V1 MDR subline cytotoxicity | Potency, µM (titrated, usually from 46.1 µM), actives largely listed as cytotoxic | AID 1347076 | KB-V1 MDR cells viability, CellTiter-Glo, 72 h | 400,000 compounds, 3.4% hits; further: nearly all actives have a fitted effect of over 60% in size
#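 Luminescent ATP read-out (CellTiter-Glo, 10 min) measures survival of drug-selected KB-V1 MDR cells after 72 h, 37 degrees C compound exposure. Medium: phenol-red-free DMEM, 10% FBS. Values from fitted concentration-response curves.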
# HT1080 IDH1KD tx: HT-1080 IDH1 knockdown cell toxicity (counter line). HT-1080 IDH1 knockdown viability, ATP luminescence, 48 h. Potency, µM (top dose mostly 46.1 µM), inactives show at the highest dose activity, negative = toxicity, usual class: cytotoxic. 360,000 compounds, 2% hits;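 further: 0% = DMSO wells and -100% = cell-free medium wells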
#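 IDH1KD HT-1080 cells, 750/well, RPMI + 5% FBS; compound pinned after 2 h settling; 48 h, 37 °C; CellTiter-Glo luminescence; % activity normalised to DMSO and no-cell wells; curves fitted, classed by r2 and efficacy.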
# HT1080-NT tox: kills 2HG-producing HT-1080-NT fibrosarcoma cells; HT-1080-NT fibrosarcoma viability, CellTiter-Glo ATP luminescence, 48 h; Potency, µM (titrated, usually from 46.1 µM), for inactives: top-dose activity, negative = less viability, most hits filed as cytotoxic; 360,000 compounds, 1.6% hits; AID 686970;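 further: NT is the 2HG producing partner of a matched IDH1 knockdown line; 0% = DMSO-treated cells and -100% = media-only wells without cells; nearly all actives have a fitted effect of over 55% in size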
#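 Viability of the 2HG-overproducing fibrosarcoma line after 48 hours of compound exposure at 37 degrees C was determined by luminescence with CellTiter-Glo, and concentration-effect curves were then fitted and categorized.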
# KB-3-1 tox: kills parental KB-3-1 adenocarcinoma cells; 400,000 compounds, 1.4% hits; AID 1347075; KB-3-1 viability, CellTiter-Glo ATP luminescence, 72 h; Potency, µM (top dose mostly 46.1 µM), hits mostly cytotoxic; further: nearly all actives have a fitted effect of over 60% in size
#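 Multi-concentration cytotoxicity screen in KB-3-1 cells grown in DMEM lacking phenol red with 10% FBS. After 72 h at 37 °C with compound, ATP-dependent luminescence was recorded.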
# TDP1 cell CPT: DT40-hTDP1 cell growth loss with CPT; Potency, µM (titrated, usually from 46.2 µM), for inactives: at the highest dose activity change, negative = growth inhibition, actives largely listed as inhibitors; 420,000 compounds, 12% hits; chicken DT40 Tdp1-/-;hTDP1 cells + 20 nM CPT, ATP luminescence, 48 h; further: nearly all actives have a fitted effect of over 55% in size
#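 Cell growth measured by CellTiter-Glo luminescence after a minimum 48 h, 37 C compound exposure with 20 nM CPT in Tdp1-knockout DT40 cells stably expressing hTDP1, seeded 400/well; qHTS titration format.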
# An asterisk follows results filed as active; i = inactive; ? = inconclusive; / = no result given; [ ] = remark or other dose. The call rests on the fitted dose curve; in most records, active means well fitted curve in the direction sought with a large enough effect; inconclusive means small, poorly fitted or top-dose-only effect, or another doubt; inactive means no such curve, though single readings can be large; an effect the other way counts as inactive or inconclusive. Unless noted, on the % scale 0 is the no-effect control and ±100 the full control effect; potency means the concentration at half of the fitted maximal effect.
SMILES,DT40 TDP1 no CPT,KB-V1 MDR tox,HT1080 IDH1KD tx,HT1080-NT tox,KB-3-1 tox,TDP1 cell CPT
CCOc1ccc(NS(=O)(=O)c2ccc3[nH]cc(C(=O)N4CCCCCC4)c(=O)c3c2)cc1,5%,i,/,/,i,3%
O=C(Nc1ccc(F)cc1)c1oc2ccccc2c1NC(=O)C12CC3CC(CC(C3)C1)C2,?,i,/,/,i,2%
CC(=O)c1ccc(-c2ccc(C(=O)Nc3nc(-c4ccccn4)cs3)o2)cc1,3.7µM*,?,10µM*,?,?,2.9µM*
COc1cc(/C=N/NC(N)=O)ccc1OCC(=O)Nc1ccc(C)c(C)c1,7%,i,2%,0%,i,-5%
Nc1nc(SCC(=O)N2CCCC2)[nH]c(=O)c1NC(=O)c1cccs1,?,i,-11%,0%,?,4%
CCN(C(=S)Nc1cc(S(=O)(=O)N2CCOCC2)ccc1Cl)c1cccc2ccccc12,?,?,-6%,-5%,i,18µM*
CN(C1CCCCC1)S(=O)(=O)c1ccc2c(c1)c(=O)c(C(=O)NCc1ccc(Cl)cc1)cn2C,?,i,/,/,i,-20%
CCCCn1c(SCC(=O)NC2CC2)nnc1-c1ccncc1,0%,i,11%,12%,i,4%
COc1cc(/C=C/c2ccc3cccc(O)c3n2)cc(OC)c1OC,?,?,6.5µM*,8.2µM*,?,?
CCC(=O)Nc1ccc(N2CCCCC2)cc1,-7%,i,-4%,3%,i,?
NCCCC(=O)N1c2ccccc2Sc2ccc(Cl)cc21,23µM*,i,?,?,i,?
Cc1ccc(C)c(S(=O)(=O)N2CCCCC2CCNC(=O)C(=O)NC2CCCC2)c1 (configuration not stated),16µM*,?,-22%,-1%,i,?
CCOc1ccc(-c2cc3nc(C4CCN(C(=O)OC(C)(C)C)CC4)c(C(=O)Nc4cccc(Cl)c4C)cn3n2)cc1,15µM*,i,/,/,i,18µM*
CCN(CC)S(=O)(=O)c1ccc(C(=O)/C=C/c2ccc(-c3ccc([N+](=O)[O-])cc3)o2)cc1,6.5µM*,i,14%,12%,i,?
COc1ccc(/C=N/NC(=O)CN2CCCc3ccccc32)c(OC)c1,?,?,-22%,15%,i,8%
CCc1cc(CNC(=O)c2ccc3nc(Cc4ccc(OC)c(OC)c4)oc3c2)on1,?,?,-8%,-5%,?,23µM*
O=C(COc1ccccc1Cl)Nc1cnn(Cc2ccccc2)c1,?,?,3%,6%,i,-10%
CCOc1ccc(CNC(=O)Cn2ncc3c(=O)oc4ccc(C)cc4c32)cc1,-23%,i,/,/,i,-2%
CCc1ccccc1N(C(C)=O)c1nc(CN=C=S)cs1,?,i,-4%,3%,i,23µM*
CCOc1ccc2nc(N=NC3=C(O)CC(C)(C)CC3=O)sc2c1,4.1µM*,i,-27%,-5%,?,3.7µM*
O=C(CSc1nnc(CNC(=O)c2cccc(C(F)(F)F)c2)o1)NC1CCCC1,-1%,i,12%,15%,i,-2%
COc1ccc2cc3cc(C(=O)N4CCN(c5ccccc5)CC4)oc3nc2c1,-4%,i,19%,22%,i,-28%
CCOC(=O)c1c(C)[nH]c(C(=O)CN2C(=O)NC(C)(c3ccc(C)cc3)C2=O)c1C (configuration not stated),23µM*,?,-25%,-26%,?,?
CN(C(=O)COC(=O)COc1ccc2ccccc2c1)c1ccccc1,-25%,i,1%,3%,i,-10%
Cc1ccc(/C=N/NC(=O)NC23CC4CC(CC(C4)C2)C3)o1,-29%,?,?,?,i,-3%
SMILES,DT40 TDP1 no CPT,KB-V1 MDR tox,HT1080 IDH1KD tx,HT1080-NT tox,KB-3-1 tox,TDP1 cell CPT
COc1ccccc1N(CC(=O)Nc1ccc2c(c1)OCCO2)S(=O)(=O)c1ccc(C)cc1,9.2µM*,?,-14%,-22%,?,?
OC(COCC(F)(F)C(F)(F)C(F)(F)C(F)F)Cn1c2ccccc2c2ccccc21 (configuration not stated),8.2µM*,i,-23%,?,?,13µM*
C=CCn1c(O)c(N=NC(=S)Nc2ccccc2F)c2ccccc21,2.6µM*,i,?,-25%,?,4.1µM*
COC(=O)C[C@H]1CC[C@@H](NS(=O)(=O)c2ccccc2)[C@@H](CO)O1,7%,i,12%,19%,i,13%
COc1ccc(/C=N/NC(=O)c2nc(-c3ccccc3)n(-c3ccccc3)n2)cc1OC,?,i,6%,-1%,i,?
O=C(Nc1ccccc1Cl)c1ccc2c(c1)N(Cc1ccc(F)cc1)C(=O)CS2=O (configuration not stated),?,i,4%,-1%,i,16µM*
CCn1ncc(CN2CCN(Cc3cccc(OC)c3)C(CCO)C2)c1C (configuration not stated),-2%,i,2%,14%,i,-7%
COc1ccc2[nH]cc(C(=O)CNc3nccs3)c2c1,7.9µM*,i,/,/,i,?
COc1ccc(C2CC(c3ccccc3O)=NN2c2ccccc2)cc1 (configuration not stated),-5%,i,8%,2%,i,0%
COc1ccc(OC)c2c(=S)c3ccccc3[nH]c12,?,/,/,/,/,24µM*
COc1ccc(CC(=O)Nc2ccc(-c3nc4ccccc4s3)c(C)c2)cc1OC,26µM*,?,/,/,i,?
CCOc1cc(CNc2ncn[nH]2)ccc1OCC(=O)NC(C)(C)C,-1%,i,9%,8%,i,21%
O=C(Nc1ccc(Cl)cn1)c1cnn2c1NC(=C1CC1)C=C2C(F)F,-19%,i,/,/,i,?
O=C(CSc1nnnn1-c1ccc(Cl)cc1)Nc1cccnc1Cl,?,16µM*,21%,4%,i,23µM*
COC(=O)c1ccc(-n2c(C)cc(C(=O)CCl)c2C)cc1,2.6µM*,i,?,?,?,2.9µM*
COc1ccc(OCC(=O)NC2CC(=O)N(c3ccc4c(c3)OCCO4)C2)cc1 (configuration not stated),0%,i,/,/,i,1%
CN(C)c1ccc(-c2csc(C(C)(O)c3cccc(F)c3)n2)cc1 (configuration not stated),21µM*,?,?,26µM*,i,13µM*
